According to PubChem BioAssay (NCI):
About 83,000 compounds went through this panel and 20% of them were active in at least one assay; those are over-represented in the sample as a whole.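 Values shown are percent growth following 48 h exposure of cells in 96-well plates to a single concentration of compound; below 10 was considered active.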 The source made the active and inactive calls.

Key:
Assay in all cases: NCI-60 one-dose screen, 48 h (100 = growth as untreated, 0 = no growth, -100 = all killed)
[1] = system: SK-MEL-2 melanoma; conditions: 10 µM unless noted
[2] = system: EKVX NSCLC; conditions: 10 µM
[3] = system: SN12C renal; conditions: 10 µM unless noted
[4] = system: UO-31 renal; conditions: 10 µM unless noted
[5] = system: TK-10 renal; conditions: 10 µM unless noted
[6] = system: ACHN renal; conditions: 10 µM unless noted
[7] = system: CAKI-1 renal; conditions: 10 µM unless noted
[8] = system: A498 renal; conditions: 10 µM unless noted
[9] = system: CCRF-CEM leukemia; conditions: 10 µM
[10] = system: MOLT-4 leukemia; conditions: 10 µM unless noted

Measured: growth

CCC(CCCN1C(=O)c2ccccc2C1=O)Nc1cc(OC)cc2cccnc12 (stereo not given)
inactive: [1] 97.8% | [2] 97.2% | [3] 99.3% | [4] 94.8% | [5] 136% | [6] 103% | [7] 111% | [8] 84.3% | [9] 84.5% | [10] 73.8%

Clc1ccc(N/N=C(/c2ccccc2)c2ccccn2)nc1
inactive: [1] 63.5% | [2] 18.5% | [3] 47.3% | [4] 28.3% | [5] 37.3% | [6] 24.1% | [7] 36.2% | [8] 52.7% | [9] 14.2%
active: [10] 6.84%

O=C1C(Cl)=C(Nc2ccc(Nc3ccccc3)c(NC3=C(Cl)C(=O)c4ccccc4C3=O)c2)C(=O)c2ccccc21
inactive: [1] 106% | [2] 65.8% | [3] 85% | [4] 57.3% | [5] 27.8% | [6] 34.4% | [7] 45.3% | [8] 53% | [9] 37.9% | [10] 37.3%

COC(=O)c1ccc2[nH]c(O)c(C(=Nc3ccc(N(C)C(=O)CN4CCN(C)CC4)cc3)c3ccc(OC)cc3)c2c1
inactive: [1] 16.9% | [2] 45.7% | [3] 17% | [4] 14.3% | [5] 27.6% | [6] 14.9%
active: [7] 5.5% | [8] -16.6% | [9] 6.43% | [10] 2.57%

CCOC(=O)c1c2c(cn1Cc1ccccc1)-c1oncc1CC2
inactive: [1] 115% | [2] 91.3% | [3] 76.1% | [4] 48.7% | [5] 77.4% | [6] 94.1% | [7] 82.8% | [8] 50.5% | [9] 96% | [10] 100%

CCOC(=O)c1sc(NS(=O)(=O)c2ccccc2)nc1C
inactive: [2] 116% | [3] 100% | [4] 87% | [5] 163% | [6] 123% | [7] 124% | [8] 114% | [9] 103% | [10] 75.6%
active: [1] 2.52%

COC(=O)/C(Br)=C/c1c[nH]c2ccc(Br)cc12
inactive: [1] 88.7% | [2] 76.2% | [3] 88.1% | [4] 46.7% | [5] 78.3% | [6] 86.7% | [7] 69.1% | [8] 92.3% | [9] 23.4% | [10] 52.8%
